VDR inhibitor – vitamin D3 receptor (human) inhibition. P11473. VDR-SRC2-3 peptide fluorescence polarization, 2 h. Potency, µM, for the others: max response, negative = inhibition, usual class: inhibitors. 0.93% of 400,000 active. AID 504847; note: potency is the fitted concentration of half-maximal effect; % is set by controls: 0 for no effect and ±100 for the full control effect
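Measured by FP: displacement of SRC2-3 coactivator peptide from VDR by library compounds, following a two-hour ambient incubation.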
TSHR antagonist – antagonists of human thyroid stimulating hormone receptor. activity change, negative = inhibition, % at 11.5 µM. AID 504810. P16473. 0.2% of 330,000 active. TSHR-expressing cells, TSH-stimulated cAMP HTRF, 2 h; hits give low values;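 active = activity change below a set negative limit, meaning inhibition stronger than a set level, cut at about -70% in these data; inconclusive = activity change between two set negative limits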; note: % is set by controls: 0 for no effect and ±100 for the full control effect
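Read-out is FRET at 665 nm (cryptate excitation 337 nm) from a cryptate-tagged anti-cAMP antibody, competed by cell cAMP against cAMP-d2. Compounds are tested on freshly harvested TSHR cells challenged with 4nM TSH (EC80) for 2 hours at 37 deg C.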
PLK1 PBD block – PLK1 (human) polo-box domain binding inhibition; Plk1 PBD binding of FITC phosphopeptide, fluorescence polarization; Potency, µM, without a hit: max response, negative = inhibition, actives largely listed as inhibitors; 2.8% of 360,000 active; AID 720504; note: potency is the fitted concentration of half-maximal effect; series mostly up to about 57 µM; % is set by controls: 0 for no effect and ±100 for the full control effect; nearly all actives have a fitted effect of over 65% in size
Vif-APOBEC3G blk – Vif-A3G binding inhibition | Q9HC16 | HeLa A3G-eYFP + Vif (tagged APOBEC3G with the HIV-1 protein that degrades it), YFP fluorescence, overnight | Potency, µM (series often up to 46.1 µM), inactives show top-dose activity, negative = active, actives largely listed as inhibitors | 0.076% of 410,000 active | AID 602310; note: potency is the fitted concentration of half-maximal effect; % is set by controls: 0 for no effect and ±100 for the full control effect; nearly all actives have a fitted effect of over 60% in size
Target sequence (Q9HC16 whole entry, looked up): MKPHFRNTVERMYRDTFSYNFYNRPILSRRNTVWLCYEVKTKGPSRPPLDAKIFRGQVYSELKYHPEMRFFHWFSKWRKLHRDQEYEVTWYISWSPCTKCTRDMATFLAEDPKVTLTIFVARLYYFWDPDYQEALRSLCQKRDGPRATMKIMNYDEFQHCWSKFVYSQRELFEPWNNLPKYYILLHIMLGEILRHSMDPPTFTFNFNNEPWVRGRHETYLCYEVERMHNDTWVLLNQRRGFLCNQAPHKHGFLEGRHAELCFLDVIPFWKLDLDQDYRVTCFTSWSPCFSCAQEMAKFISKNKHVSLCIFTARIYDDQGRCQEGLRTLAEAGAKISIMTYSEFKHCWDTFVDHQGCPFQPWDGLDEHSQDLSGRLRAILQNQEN
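HeLa cells stably expressing Vif and C-terminally eYFP-tagged A3G, seeded overnight at 37 deg C, then exposed to compound by pintool overnight at 37 deg C. Rise in yellow fluorescence (Ex 488/Em 500-530, Acumen) marks blocked Vif-driven A3G degradation.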
Vif-APOBEC3F blk – Vif-A3F binding inhibition; HeLa A3F-eYFP + Vif (tagged APOBEC3F with the HIV-1 protein that degrades it), YFP fluorescence increase; 0.2% of 390,000 active; AID 602313; Potency, µM (titrated, usually from 46.1 µM), for inactives: at the highest dose activity, negative = active; note: potency is the fitted concentration of half-maximal effect; % of control where 0% means no effect; nearly all actives have a fitted effect of over 65% in size
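HeLa cells stably expressing Vif plus C-terminally eYFP-tagged A3F were seeded, incubated overnight at 37 deg C, dosed with compound, incubated overnight again at 37 deg C. Yellow fluorescence (Ex 488/Em 500-530) reported blocked Vif-mediated A3F-eYFP degradation.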
* = called active by the depositor; ? = inconclusive; / = not tested or not shown. This is a sample that favours compounds with a hit; in the whole collection about 3.1% have one here. Unless noted, calls come from the whole dose curve; as a rule, active = well fitted curve in the direction sought with a large enough effect; inconclusive = small, poorly fitted or top-dose-only effect, or another doubt; inactive = no such curve, though single readings can be large; an effect the other way counts as inactive or inconclusive.

SMILES	VDR inhibitor	TSHR antagonist	PLK1 PBD block	Vif-APOBEC3G blk	Vif-APOBEC3F blk
CC(C)CCOP(N)(=O)Oc1ccccc1 (configuration not stated)	-16%	0	-29%	3%	-7%
CCn1c(=S)sc2c(=O)[nH]c(SCC(=O)Nc3cc(OC)ccc3OC)nc21	-2%	-26	?	4%	-1%
Cc1cc(C=C2C(=O)NC(=O)NC2=O)c(C)n1-c1ccc2c(c1)OCO2	5%	-3	1%	-10%	7%
O=C1NC(=O)C(=Cc2ccccc2Oc2ccc(F)cc2)C(=O)N1	50µM*	4	12µM*	-7%	-4%
N#CC(C#N)=Cc1ccc(O)c(O)c1	50µM*	-24	-6%	-2%	-2%
Fc1ccc(C(OCCN2CCN(C/C=C/c3ccccc3)CC2)c2ccc(F)cc2)cc1	-17%	/	/	/	/
Cn1c(O)c(C=Nc2ccccc2Sc2ccccc2)c(=O)n(C)c1=O	-3%	1	-25%	3%	3%
CCOC(=O)[C@]12Cc3cc(Cl)ccc3[C@H]1N(CC(=O)OC)C(=O)c1ccccc12	/	/	4.2µM*	/	/
Cc1ccccc1-n1c(O)c(/C=C2/C(c3ccccc3)=Nc3ccccc32)c(=O)[nH]c1=O	89µM*	35	6.7µM*	?	-19%
O=C(O)COc1ccc(Br)cc1C(c1c(C(=O)O)[nH]c2ccccc12)c1c(C(=O)O)[nH]c2ccccc12	?	-2	27µM*	2%	-1%
COC(=O)C1=Nc2ccccc2/C1=C\c1c(O)n(-c2cc(OC)ccc2OC)c(=O)[nH]c1=O	?	14	3.4µM*	-6%	-14%
C[C@@H]1OC(=O)[C@H]2C[C@H]3CCCC[C@@H]3[C@@H](/C=C/[C@H]3CCC[C@H](C)N3C)[C@@H]12	-10%	/	/	/	/
CN(C)CCN(C)CCc1ccc(Cl)c(Cl)c1	-2%	/	/	/	/
Cc1cc(/C=C2/C(=O)NC(=O)N(C)C2=O)c(C)n1-c1ccccc1	9%	23	3%	8%	-16%
COc1ccc(-n2c(O)c(/C=C3\C=Nc4ccccc43)c(=O)[nH]c2=O)cc1	-3%	7	-10%	1%	?
CCc1c(C)nc(N)nc1N1N=C1SC(C(C)=O)C(C)=O	22µM*	8	-22%	-5%	13%
COP(=S)(OC)Oc1ccc([N+](=O)[O-])cc1	16µM*	/	/	/	/
Cc1ccccc1N1C(=O)NC(=O)/C(=C/c2ccc(N3CCOCC3)o2)C1=O	-4%	-10	90%	-22%	?
CC1CCCCN1C(=O)Cn1cc(C=C2C(=O)N(C)C(=O)N(C)C2=O)c2ccccc21 (configuration not stated)	-9%	0	17µM*	1%	-12%
CCOC(=O)[C@]12Cc3ccsc3[C@H]1N(Cc1ccccc1)C(=O)c1ccccc12	-22%	/	-15%	-15%	0%
O=C(O)[C@@H]1CSC(c2cccnc2)N1 (some centres not stated)	-9%	/	/	/	/
O=C(OC1Cc2c(O)cc(O)cc2OC1c1cc(O)c(O)c(O)c1)c1cc(O)c(O)c(O)c1 (configuration not stated)	50µM*	/	/	/	/
CCCCCOc1ccc(C)cc1CN(CCCl)CCCl	-27%	-3	24µM*	-19%	4%
CSc1ncc(/C=C2/C(=O)NC(=O)N(c3ccc(C)cc3)C2=O)cn1	40µM*	-2	9.5µM*	2%	-11%
O=C1NC(=S)N(c2ccccc2F)C(=O)/C1=C\c1cccs1	?	5	7.5µM*	?	-7%
SMILES	VDR inhibitor	TSHR antagonist	PLK1 PBD block	Vif-APOBEC3G blk	Vif-APOBEC3F blk
COc1cccc2c1C(=O)c1c(O)c3c(c(O)c1C2=O)CC(O)(C(C)=NO)CC3OC1CC(N)C(O)C(C)O1 (configuration not stated)	-9%	/	?	2%	-26%
C=C1C([C@@H](O)C[C@H](C)C2O[C@@]3(CCCCO3)CC[C@H]2C)OC2CC[C@@]3(CC[C@@H](/C=C/[C@@H](C)C4CC(C)=C[C@]5(O4)O[C@H](C[C@@](C)(O)C(=O)O)CCC5O)O3)OC2[C@@H]1O (some centres not stated)	3%	/	/	/	/
CN1CC(C(=O)c2ccc(Cl)cc2)C(c2ccc(Cl)cc2Cl)C1 (configuration not stated)	-9%	-22	5%	-1%	?
C[C@H]1CCCC=CC2C[C@H](O)C[C@@H]2[C@H](O)C=CC(=O)O1 (some centres not stated)	/	/	/	-10%	/
O=S(=O)(c1ccc(Cl)cc1)c1cc(Cl)c(Cl)cc1Cl	-14%	/	/	/	/
Cc1cc(C=C2C(=O)NC(=S)NC2=O)c(C)n1-c1ccc2c(c1)OCO2	71µM*	2	2.7µM*	-37%	-30%
[O-]/[N+](=C/c1cccnc1)c1ccc(Br)cc1	45µM*	-4	11µM*	-2%	-17%
Cc1ccc2cccc(OC(=O)N(C)c3ccccc3)c2n1	-10%	-13	1%	0%	1%
C=CCN1C(=O)/C(=C/c2cc(C)n(-c3ccccn3)c2C)C(=O)NC1=S	-36%	2	2.4µM*	-3%	?
CSc1nc(N)c(N=Nc2ccc([As](=O)(O)O)cc2)c(=O)[nH]1	50µM*	3	11µM*	-9%	?
COC(=O)C[C@@](O)(CCC(C)(C)O)C(=O)O[C@@H]1C(OC)=C[C@]23CCCN2CCc2cc4c(cc2[C@@H]13)OCO4	-7%	/	/	/	/
Nc1ccc2nonc2c1[N+](=O)[O-]	-16%	0	19µM*	-7%	?
NCC[C@H](NC(=O)[C@@H](N)CCCN=C(N)N[N+](=O)[O-])C(N)=O	6%	/	/	/	/
CC(C)C[C@H]1C(=O)N2CCC[C@H]2[C@]2(O)O[C@](NC(=O)C3C=C4c5cccc6[nH]c(Br)c(c56)C[C@H]4N(C)C3)(C(C)C)C(=O)N12 (some centres not stated)	-2%	/	-7%	-2%	1%
C[C@H](NC(=O)[C@@H](N)Cc1ccc(O)cc1)C(=O)N[C@@H](Cc1ccccc1)C(=O)N[C@@H](Cc1ccccc1)C(N)=O	1%	/	/	/	/
O=C1NC(=S)NC(=O)C1c1ccccc1	?	/	24µM*	0%	5%
CN1C(=O)NC(=O)/C(=C\c2ccc([N+](=O)[O-])o2)C1=O	?	6	2.7µM*	-17%	-16%
O=C(c1cn(Cc2ccccc2)c2ccccc12)C1CC1	?	-11	27µM*	-3%	-8%
Cc1ccccc1O	5%	-2	-8%	1%	0%
COc1cc(C(C)=O)ccc1OC(=O)N(C)c1ccccc1	-4%	-122*	-7%	0%	-1%
CCC12C=CCN3CCC4(c5ccc(OC)cc5N(C)C4[C@@](O)(C(=O)OC)C1OC(C)=O)C32 (some centres not stated)	10%	/	/	/	/
CCN1C[C@]2(COC(=O)c3ccccc3N3C(=O)C[C@H](C)C3=O)CC[C@H](OC)[C@@]34[C@@H]5C[C@H]6[C@H](OC)[C@H]5[C@](O)(C[C@@H]6OC)[C@@](O)([C@@H](OC)[C@@H]23)[C@@H]14	-3%	/	/	/	/
CC1(C)C2C[C@@H](O)[C@]3(C)C(CC[C@@]4(C)[C@H](c5ccoc5)C[C@H]5O[C@]543)[C@@]2(C)[C@@H](O)C[C@H]1O (some centres not stated)	-5%	/	/	/	/

Screens as filed in PubChem BioAssay.
